Laboratory results from PubChem BioAssay (NCI).
The panel holds about 79,000 compounds, 15% with a hit somewhere; the sample as a whole holds those more often. Unmarked numbers belong to inactive results. Activity calls are given as the source filed them. Rule as the data show it: active = growth inhibition above about 70%; inactive = the rest.

Experiment: NCI Yeast Anticancer Drug Screen. Data for the bub3 strain (AID 167)
Conditions: S. cerevisiae bub3 mutant strain, at 5.0 µM (retest, dose inferred, filed as 0.5), stronger effect = higher value
Method in brief: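 Part of a panel of yeast mutants defective in DNA damage repair or cell cycle regulation. Each strain is grown with compound, and inhibition is calculated relative to solvent-treated cultures.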

Row | Structure (SMILES) | growth inhibition
1 | N#C/C(=N\O)C(N)=O | 3%
2 | COc1ccc(C(N)=O)cc1 | -6%
3 | CC1=C(/C=C/C(C)=C/C(=O)O)C(C)(C)CCC1 | 4%
4 | CC(=O)Oc1c(Br)cc(Br)cc1C(OC(C)=O)OC(C)=O | 6%
5 | CCCCCCN(CCCCCC)CCCCCCCCCCCO | 16%
6 | COc1cccc(NC(=O)c2c(SC)n[nH]c2N)c1 | 43%
7 | O=C(O)/C=C\C(=O)NNc1ccccc1 | 14%
8 | Oc1ccc(Cc2cccc(Cl)c2)c(O)c1 | 0%
9 | C=COC(=O)c1ccccc1C(=O)OCCCC | 4%
10 | O=C(O)c1ccc(-c2ccccc2)cc1 | -1%
11 | N#CC(c1ccccc1)C(c1ccccc1)c1ccccc1 (centres undefined) | 13%
12 | CC(C)(C)c1cc([N+](=O)[O-])c(O)c([N+](=O)[O-])c1 | 18%
13 | CSC(SC)=C(C#N)C(=O)Nc1cccc(Cl)c1 | 65%
14 | CCOC(=O)C(NC(C)=O)C(=O)c1ccccc1 (centres undefined) | 2%
15 | O=[N+]([O-])/C=C/c1cccs1 | 48%
16 | C/C(=N\Nc1ccc(Cl)cc1)C(=O)O | 29%
17 | CC(=O)Nc1ccc(/C=N/NC(=S)NCC(C)C)cc1 | 5%
18 | CCCCN(CCCC)C(=O)C(C)OC(C)=O (centres undefined) | -2%
19 | C=CCCCCCCCCC(=O)NN | 0%
20 | C1CCC(CCCc2nn[nH]n2)CC1 | 1%

Row | Structure (SMILES) | growth inhibition
21 | CSS(C)(=O)=O | -1%
22 | Clc1ccc(-n2ncc3c(Cl)nc(Cl)nc32)cc1 | 99% (active)
23 | C(CCc1nn[nH]n1)CCC1CCCCC1 | 11%
24 | Oc1ccc(/C=C/c2ccc(Cl)cc2)cc1 | 10%
25 | Cc1ccc2[nH]cc(CC(=O)O)c2c1 | 99% (active)
26 | CN(C)c1cc(N)c(Cc2c(N)cc(N(C)C)cc2Cl)c(Cl)c1 | 6%
27 | O=C1c2ccccc2-c2ccc(O)cc21 | 10%
28 | CC(=O)Oc1ccc(OC(C)=O)c2c1CC=CC2 | 4%
29 | O=c1c2ccccc2ncn1O | 5%
30 | CC(C)(C)C(=O)CC(c1ccccc1)c1ccccc1 | 10%
31 | Cc1cccc(N=NC(C#N)C#N)c1 | 1%
32 | CC(=O)Nc1nc(-c2ccccc2)cs1 | -1%
33 | CC(C)c1cc([N+](=O)[O-])c(O)c([N+](=O)[O-])c1 | 29%
34 | CC(C)NC(=O)C(C)O (centres undefined) | 6%
35 | CN(C)CNC(=S)S | 99% (active)
36 | CCCCNC(=O)C(C)O (centres undefined) | 1%
37 | COc1cccc(NC(=O)c2c(SC)c(C#N)c(=O)n(N)c2N)c1 | 7%
38 | COc1ccc(/C(C#N)=C/c2cccc(N)c2)cc1 | 13%
39 | CCCCC(CC)CNC(=O)CI (centres undefined) | 9%
